# Screening data deposited in PubChem by National Center for Advancing Translational Sciences (NCATS).
# A selection: hits, their analogues and other compounds. The true share with any hit is near 3.6%.
# KDM4E inh = qHTS Assay for Inhibitors of Human Jumonji Domain Containing 2E (JMJD2E). AID 2147, 2009. Potency, µM (highest dose often 57.1 µM), inactives show top-dose activity change, negative = inhibition, hits mostly inhibitors. JMJD2E catalytic domain, FDH-coupled NADH fluorescence (FDH is formaldehyde dehydrogenase). 230,000 compounds, 1.6% hits; active means well fitted inhibition curve with a large enough effect, not every such curve was filed as active; inconclusive means small, poorly fitted or top-dose-only effect, or another doubt; inactive means no such curve, though single readings can be large or run the other way;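 further: 0% = wells with enzyme and -100% = buffer wells without enzyme; nearly all actives have a fitted effect of over 50% in size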
# IMPase Li inh = qHTS Assay for Identifying the Cell-Membrane Permeable IMPase Inhibitors: Potentiation with Lithium; CHO-M1 cells, IP1 TR-FRET (IP-One), carbachol + lithium; AID 1457, 2008; 210,000 compounds, 0.35% hits; Potency, µM (titrated, usually from 59.4 µM), for the others: at the highest dose activity, negative = IMPase inhibition, usual class: inhibitors;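 further: IP1 builds up when IMPase is blocked and the TR-FRET signal falls; plate controls were basal vehicle for no effect and high inhibitor control for full effect; nearly all actives have a fitted effect of over 50% in size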
#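 Concentration–response in CHO-M1 cells, lithium-potentiated; 30 min at 37C. IP1 detected by competitive TR-FRET after 10 min lysis at RT. Hill-fitted AC50.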
# Sfp PPTase inh = qHTS Assay for Inhibitors of Bacillus subtilis Sfp phosphopantetheinyl transferase (PPTase); Biochemical Sfp PPTase activity, qHTS; Potency, µM, for inactives: largest response in the series, negative = inhibition, usual class: inhibitors; 310,000 compounds, 3.5% hits; AID 1490, 2009;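 further: the enzyme is Sfp with the accession as filed and its product quenches rhodamine fluorescence; 0% = enzyme reaction without inhibitor and -100% = no enzyme wells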
#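 Fluorescence-quenching assay with 15 nM Sfp, 5 uM rhodamine-CoA and 12.5 uM BHQ-2-labelled ybbR peptide in pH 7.6 Hepes/MgCl2 buffer. Enzyme was pre-incubated with compound for 15 min at room temperature. Rate was taken from the 30-min fluorescence change (525/598 nm).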
# GCN5L2 inh = qHTS Assay for Inhibitors of GCN5L2 | 390,000 compounds, 0.21% hits | GCN5L2 HAT assay, ThioGlo1 CoA-SH fluorescence | Potency, µM (titrated, usually from 58.9 µM), without a hit: at the highest dose activity change, negative = inhibition, hits mostly inhibitors | Histone acetyltransferase KAT2A (Homo sapiens), Q92830; further: on the % scale 0 is the no-effect control and ±100 the full control effect
#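 ThioGlo1-coupled HAT assay: 20nM GCN5L2, 70uM acetyl-CoA, 75uM H3(1-25) peptide, pH 7.5. Fluorescence read at 340/540nm at start and after 20 min at room temperature.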
# Epigenetic derep = Quantitative High-Throughput Screen for Regulators of Epigenetic Control; murine LDR cells, GFP reporter derepression, 30 h; Potency, µM (doses to about 53.9 µM), for inactives: at the top dose GFP activation, usual class: activators; 280,000 compounds, 0.2% hits; AID 1865, 2009; further: % of control where 0% means no effect; nearly all actives have a fitted effect of over 60% in size
#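 In this reporter-derepression format, murine cells bearing a silenced integrated CMV-GFP locus incubate with test compound (30 h, 37 C), then are washed and imaged; fluorescent objects of 20–120 um count as induced cells.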
# NPSR antag = qHTS Assay for Antagonists of the Neuropeptide S Receptor: cAMP Signal Transduction | CHO-NPSR cells, cAMP TR-FRET, antagonist mode | AID 1461, 2008 | Q6W5P4 | Potency, µM (highest dose often 38.3 µM), inactives show top-dose activity change, negative = inhibition, usual class: inhibitors | 220,000 compounds, 1% hits; further: on the % scale 0 is the no-effect control and ±100 the full control effect; nearly all actives have a fitted effect of over 50% in size
# * hit, by the source's call; ? = inconclusive; . = no result shown; [ ] = another dose, or the depositor's remark. Unless noted, the call rests on the fitted dose curve; in most records, active means well fitted curve in the direction sought with a large enough effect; inconclusive means small, poorly fitted or top-dose-only effect, or another doubt; inactive means no such curve, though single readings can be large; an effect the other way counts as inactive or inconclusive. Potency means the concentration at half of the fitted maximal effect.
SMILES,KDM4E inh,IMPase Li inh,Sfp PPTase inh,GCN5L2 inh,Epigenetic derep,NPSR antag
O=C(O)CN1C(=O)/C(=C\c2ccc(OC(=O)c3ccco3)cc2)SC1=S,.,.,45µM*,-9%,.,.
Cc1cc(C)c2nc3c(c([C@H](O)C4CCCCN4)c2c1)CC/C3=C/c1ccc(Cl)cc1 (some centres undefined),.,2%,.,.,.,.
CC(C)[C@@H]1CC[C@@H](C)C[C@@H]1P(=O)(c1ccccc1)c1ccccc1,.,.,.,-2%,.,.
Cc1ccc2cc(C3C(C#N)=C(N)Oc4c3ccc3cccnc43)c(=O)[nH]c2c1 (centres undefined),?,-3%[38.3 µM],10µM*,45%,-1%,0%[46.1 µM]
CCN1/C(=C2\OC(=S)N(C)C2=O)C=Cc2ccccc21,-1%,-7%,-13%,-1%,?,-20%
CCCCNC(=O)CNC(=S)N(Cc1ccc(C)cc1)Cc1ccco1,-5%,-15%,56µM*,-7%,-3%,-21%
O=C(Nc1ccc2c(c1)OCO2)Nc1ccccn1,?,6%,5%,0%,-2%,-3%
COc1ccc2nc(NC(=O)C3COc4ccccc4O3)sc2c1 (centres undefined),-29%,8%[38.3 µM],?,-14%,0%,-2%[46.1 µM]
O=C1Nc2ccccc2/C1=C/c1cnc(-c2ccccc2)[nH]1,5%,.,-4%,-3%,22µM*,?
CN(C)C(=O)n1nnnc1Cc1ccc(-c2ccccc2)cc1,.,12%,1%,2%,6%,.
CCCS(=O)(=O)c1nc(S(=O)(=O)c2ccc(C)cc2)c(N(C)Cc2ccccc2)s1,.,.,.,-1%,0%,.
O=C(/C=C/c1ccc(OCCCF)cc1)NCc1ccc(Cl)cc1,-5%,1%[38.3 µM],-1%,3.5µM*,-2%,-14%[46.1 µM]
COc1ccccc1NS(=O)(=O)c1cc(NC(=O)c2cccs2)ccc1N1CCCC1,?,3%,20µM*,-23%,-1%,-14%
Cc1cccc2sc(N(CCCN(C)C)C(=O)c3sc4ccccc4c3Cl)nc12,-7%,-23%,32µM*,3%,6%,?
Cn1c(=O)c2[nH]c(CCCCc3nc4c([nH]3)c(=O)n(C)c(=S)n4C)nc2n(C)c1=S,.,-10%,.,.,.,.
Fc1ccc(-c2nnc3sc(C4COc5ccccc5O4)nn23)cc1 (centres undefined),-5%,-13%[38.3 µM],-8%,-3%,-1%,-20%[46.1 µM]
COC(=O)c1cn[nH]c1NC(=S)Nc1ccc(Cl)c(Cl)c1,2%,12%[38.3 µM],56µM*,-6%,3%,-8%[46.1 µM]
CCCCCNC(=O)c1ccc2c(=O)[nH]c3c(C(=O)NCC4CCCO4)sc(=S)n3c2c1 (centres undefined),-7%,28%[38.3 µM],50µM*,1%,1%,-10%[46.1 µM]
Cc1ccc(CNC(=O)c2cn(C)c(=O)c3c2c2ccccc2n3C)o1,?,51%[38.3 µM],22µM*,-9%,0%,-17%[46.1 µM]
Cc1nn(C)c(Cl)c1NC(=O)OCc1ccc(Cl)cc1Cl,4%,16%[38.3 µM],10%,2%,-1%,-1%[46.1 µM]
COC(=O)c1ccccc1NC(=S)NC(NC(=O)c1ccco1)C(Cl)(Cl)Cl (centres undefined),?,-2%[38.3 µM],-3%,0%,2%,-18%[46.1 µM]
CCOC(=O)c1ccc2c(c1)C1C=CCC1C(C(=O)O)N2 (centres undefined),?,13%[38.3 µM],?,20µM*,-2%,6%[46.1 µM]
CC(C)=CCNc1ncnc2c1c(C#N)cn2[C@H]1O[C@@H](CO)[C@@H](O)[C@@H]1O,.,2%,.,.,.,.
CC(=O)Nc1cccc(C(=O)/C=C/c2ccco2)c1,?,7%[38.3 µM],14µM*,-1%,0%,-11%[46.1 µM]
CNC(=S)N/N=C(\C)c1ccc2c(c1)OCCO2,-20%,3%,50µM*,-9%,1%,-42%
COc1ccccc1N1CCN(/N=C/c2ccc(O)c(O)c2)CC1,28µM*,9%,22µM*,0%,3%,-14%
